# From the supplement of paper PMC9950053
# Counter-ions that a name gives are not always drawn.
# Tested on: Danio rerio larvae (5 dpf)
# Experiment: excitability (activity period 17 minus period 16, 1-s interval sound) minus DMSO control (percentage points); higher = more acoustic excitability than DMSO larvae
# Conditions: 10 µM; exposure time: 3 h pre-incubation + 3 h imaging
# Protocol: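 Wild-type 5 dpf zebrafish larvae (n=48 per drug, 96-well plates, 28.5 °C) were exposed to Tocris FDA-approved library compounds at 10 µM (0.1% DMSO) for 3 h before and 3 h during imaging. Images were taken every 6 s during visual (moving coloured lines) and acoustic stimuli, and larvae were tracked with the DeepLabCut-based Z-LaP Tracker. Each behavioural measure is the treated-group mean minus the DMSO vehicle control mean (n=844), in percentage points. This mapping covers compounds with 4-character plate codes.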
row,SMILES,excitability
1,Cc1cn([C@H]2C=C[C@@H](CO)O2)c(=O)[nH]c1=O [Stavudine],1.32
2,O=C1CCc2cc(OCCCCc3nnnn3C3CCCCC3)ccc2N1 [Cilostazol],9.2
3,CC(C)N(CCCCOCC(=O)NS(C)(=O)=O)c1cnc(-c2ccccc2)c(-c2ccccc2)n1 [Selexipag],5.98
4,Nc1ccn([C@@H]2O[C@H](CO)[C@@H](O)C2(F)F)c(=O)n1 [Gemcitabine hydrochloride],1.87
5,Cn1cnc([N+](=O)[O-])c1Sc1ncnc2[nH]cnc12 [Azathioprine],0.781
6,CN1CC[C@@H](NC(=O)Nc2ccc(C#N)cc2)C[C@@H]1c1nc2ccccc2[nH]1,6.95
7,O=C(O)CCCc1ccccc1 [Sodium 4-Phenylbutyrate],2.71
8,C[C@]12CC[C@@H]3c4ccc(O)cc4C[C@@H](CCCCCCCCC[S+]([O-])CCCC(F)(F)C(F)(F)F)[C@H]3[C@@H]1CC[C@@H]2O (stereo not given in full),3.06
9,Nc1nc(F)nc2c1ncn2[C@@H]1O[C@H](CO)[C@@H](O)[C@@H]1O [Fludarabine],1.97
10,Nc1nc(NC2CC2)c2ncn([C@H]3C=C[C@@H](CO)C3)c2n1 [Abacavir hemisulfate],0.611
11,CCCCNc1cc(C(=O)O)cc(S(N)(=O)=O)c1Oc1ccccc1 [Bumetanide],7.06
12,CCOC(=O)C1=C(COCCN)NC(C)=C(C(=O)OC)C1c1ccccc1Cl (stereo not given) [Amlodipine besylate],1.82
13,CC(=O)S[C@@H]1CC2=CC(=O)CC[C@]2(C)[C@H]2CC[C@@]3(C)[C@@H](CC[C@@]34CCC(=O)O4)[C@H]12 [Spironolactone],3.91
14,C#C[C@]1(O)CC[C@H]2[C@@H]3CCC4=CC(=O)CC[C@@H]4[C@H]3CC[C@@]21CC [Levonorgestrel],3.64
15,O=c1[nH]c(=O)n([C@H]2C[C@H](O)[C@@H](CO)O2)cc1C(F)(F)F [Trifluorothymidine],4.38
16,Cc1nc(-c2ccc(OCC(C)C)c(C#N)c2)sc1C(=O)O [Febuxostat],-0.805
17,Brc1c(NC2=NCCN2)ccc2nccnc12,6.71
18,COc1ccc(Cl)cc1C(=O)NCCc1ccc(S(=O)(=O)NC(=O)NC2CCCCC2)cc1 [Glibenclamide],2.33
19,Cc1cccc(CN2CCN(C(c3ccccc3)c3ccc(Cl)cc3)CC2)c1 (stereo not given) [Meclizine dihydrochloride],8.17
20,CN(C)CCC[C@@]1(c2ccc(F)cc2)OCc2cc(C#N)ccc21 [Escitalopram oxalate],14.5

row,SMILES,excitability
1,COc1c(C)c2c(c(O)c1C/C=C(\C)CCC(=O)O)C(=O)OC2 [Mycophenolic acid],1.48
2,COc1cc(Nc2c(C#N)cnc3cc(OCCCN4CCN(C)CC4)c(OC)cc23)c(Cl)cc1Cl [Bosutinib],7.41
3,CN(CCOc1ccc(CC2SC(=O)NC2=O)cc1)c1ccccn1 (stereo not given) [Rosiglitazone],17.9
4,CC[C@H](C)C(=O)O[C@H]1C[C@@H](C)C=C2C=C[C@H](C)[C@H](CC[C@@H]3C[C@@H](O)CC(=O)O3)[C@H]21 [Lovastatin],15
5,CCOC(=O)N1CCC(=C2c3ccc(Cl)cc3CCc3cccnc32)CC1 [Loratidine],-3.25
6,Nc1nc2[nH]cc(CCc3ccc(C(=O)N[C@@H](CCC(=O)O)C(=O)O)cc3)c2c(=O)[nH]1 [Pemetrexed],2.33
7,CCOC(=O)c1ncn2c1CN(C)C(=O)c1cc(F)ccc1-2 [Flumazenil],2.65
8,COC(c1ccccc1)(c1ccccc1)[C@H](Oc1nc(C)cc(C)n1)C(=O)O [Ambrisentan],-1.02
9,CC(C)c1nc(N(C)S(C)(=O)=O)nc(-c2ccc(F)cc2)c1/C=C/[C@@H](O)C[C@@H](O)CC(=O)O [Rosuvastatin calcium],-2.24
10,CC1(C)O[C@@H]2[C@@H](CO[C@@]3(COS(N)(=O)=O)OC(C)(C)O[C@@H]23)O1 [Topiramate],2
11,CCCN(CCc1cccs1)[C@H]1CCc2c(O)cccc2C1 [Rotigotine hydrochloride],13.6
12,Cc1ccc(O)c([C@H](CCN(C(C)C)C(C)C)c2ccccc2)c1 [Tolterodine L-tartrate],4.8
13,CCC(C)(C)C(=O)O[C@H]1C[C@@H](C)C=C2C=C[C@H](C)[C@H](CC[C@@H]3C[C@@H](O)CC(=O)O3)[C@H]21 [Simvastatin],10.2
14,CN(CCOc1ccc(NS(C)(=O)=O)cc1)CCc1ccc(NS(C)(=O)=O)cc1 [Dofetilide],6.73
15,CC(C)n1c(/C=C/C(O)CC(O)CC(=O)O)c(-c2ccc(F)cc2)c2ccccc21 (stereo not given) [Fluvastatin sodium],3.75
16,COc1ccccc1OCCNCC(O)COc1cccc2[nH]c3ccccc3c12 (stereo not given) [Carvedilol],22.5
17,CC1CNc2c(cccc2S(=O)(=O)N[C@@H](CCCNC(=N)N)C(=O)N2CC[C@@H](C)C[C@@H]2C(=O)O)C1 (stereo not given in full) [Argatroban],0.775
18,Cc1nnc(C(C)C)n1C1C[C@H]2CC[C@@H](C1)N2CC[C@H](NC(=O)C1CCC(F)(F)CC1)c1ccccc1 (stereo in doubt) [Maraviroc],6.13
19,COc1cccc2c1C(=O)c1c(O)c3c(c(O)c1C2=O)C[C@@](O)(C(=O)CO)C[C@@H]3O[C@H]1C[C@H](N)[C@H](O)[C@H](C)O1 [Doxorubicin hydrochloride],15.5
20,CC(C)[C@H]1CC[C@H](C(=O)N[C@H](Cc2ccccc2)C(=O)O)CC1 [Nateglinide],2.5
